# An excerpt weighted towards active compounds, which were near 11% of everything screened.
# Pf growth 48h: inhibits P. falciparum growth in the first generation, 48 h; P. falciparum luciferase growth in erythrocytes, 48 h; Potency, µM (doses to about 28.7 µM), inactives show at the top dose activity change, negative = inhibition, hits mostly inhibitors; actives 5.9% (n = 310,000)
#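 Erythrocytes infected with P. falciparum carrying an integrated firefly luciferase reporter (2% hematocrit, 0.1% parasitemia final) were exposed to compounds in RPMI 1640 with 0.5% Albumax at 37 C, 5% CO2. Growth inhibition was scored as reduced luminescence.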
# AMA1-RON2 inh: inhibitors of Plasmodium falciparum AMA1-RON2 interaction; AlphaScreen AMA1-biotinylated RON2 peptide binding; Potency, µM (doses to about 58.2 µM), for the others: top-dose activity change, negative = inhibition, usual class: inhibitors; actives 0.2% (n = 360,000);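 further: 0% = vehicle wells and -100% = peptide control; nearly all actives have a fitted effect of over 45% in size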
#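 AMA1 (3D7) with his tag at 25 nM final met compounds first, then biotinylated RON2 peptide at 25 nM; detection used donor plus acceptor beads, 10 µg/mL apiece, read by AlphaScreen after 30 min at room temperature.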
# HCV inhibitor: inhibitors of hepatitis C virus infection. Huh7.5.1 HCVcc-Cre infection, luciferase reporter, 44 h. Potency, µM (doses to about 41.8 µM), for the others: at the top dose activity change, negative = inhibition, most hits filed as inhibitors. actives 3.4% (n = 340,000). AID 651820
#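 Cells seeded at 1,000/well and cultured 4 h, then compounds added followed by HCVcc-Cre virus (~0.5 moi). After 44 h further culture, luciferase substrate was added, plates held 15 min at room temperature, and luminescence read for 15 sec.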
# Pf growth 96h: inhibits malaria parasite growth, 96 h | actives 6.9% (n = 320,000) | Potency, µM (series often up to 28.7 µM), without a hit: at the highest dose activity change, negative = inhibition, most hits filed as inhibitors | P. falciparum luciferase reporter growth, 96 h
#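 Parasite growth measured via integrated firefly luciferase reporter in P. falciparum. Infected erythrocytes at 2% hematocrit, 0.05% parasitemia final were treated 96 hours at 37 C under 5% CO2, and luminescence was read.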
# An asterisk follows results filed as active; i = inactive; u = inconclusive; x = no result given; [ ] = dose if it differs, or a comment. The call rests on the fitted dose curve; in most records, active means well fitted curve in the direction sought with a large enough effect; inconclusive means small, poorly fitted or top-dose-only effect, or another doubt; inactive means no such curve, though single readings can be large; an effect the other way counts as inactive or inconclusive. Unless noted, on the % scale 0 is the no-effect control and ±100 the full control effect; potency means the concentration at half of the fitted maximal effect.
SMILES,Pf growth 48h,AMA1-RON2 inh,HCV inhibitor,Pf growth 96h
COc1ccc(CCCc2nnc(SCC(=O)Nc3nc(C)cs3)n2C)cc1,10µM*,-8%,-3%,x
CCn1cc(C(=O)O)c(=O)c2cc(F)c(N3CCN(C(=S)NC(=O)c4ccc(F)cc4)CC3)cc21,u,106%,-11%,u
CCSc1nnc(-c2cccc(S(=O)(=O)N(CC)CC)c2)n1Cc1ccccc1,15µM*,17%,4%,17%
COC(=O)c1sc(NC(=O)C2CCCO2)c(C(=O)OC)c1C (stereo unspecified),u,18%,-11%,u
C/C(=N/NC(=O)c1nnn(-c2nonc2N)c1CSc1ccc(C)cc1)c1ccncc1,x,-14%,x,x
O=C(CN(c1ccccc1Cl)S(=O)(=O)c1ccccc1)NCc1ccccc1,u,-5%,-19%,12µM*
Cc1nn(-c2ccc(C(F)(F)F)cn2)c(C)c1Oc1ccccc1O,x,-3%,-21%,8.3µM*
O=C1C(Cc2cccc([N+](=O)[O-])c2)SC(=Nc2ccccc2)N1c1ccccc1 (stereo unspecified),8.3µM*,u,0%,7.4µM*
CN(Cc1ccc2nsnc2c1)C(=O)C1CCC(=O)N(CCc2ccccc2)C1 (stereo unspecified),x,13%,x,x
COCCN(CC(=O)Nc1cccc(C)c1C)C(=O)c1cc(S(=O)(=O)N2CCCC2)ccc1C,-17%,9%,u,u
CCCCNC(=O)c1c(N)[nH]c(C(=O)c2ccccc2)c1-c1ccc(Cl)cc1,x,2%,x,x
CCOC(=O)N1CCC(Nc2cc(C)nc3c(-c4ccccc4OC)c(C)nn23)CC1,9.3µM*,0%,u,2%
Cc1c(CCO)c(=O)[nH]n1S(=O)(=O)c1ccccc1,3.3µM*,5%,17%,-6%
COc1ccc(-n2nc3c(c2NC(=O)c2ccc4c(c2)OCO4)CS(=O)(=O)C3)cc1,u,18%,10%,55%
Cc1ccccc1NC(=O)CN1CCN(C(=O)c2ccco2)CC1,u,-11%,16%,1%
Cc1cc(C)c(NC(=O)CN2C(=O)NC3(CCCCC3)C2=O)c(Cl)c1,0%,7%,8%,13µM*
Cc1ccccc1NC(=O)N(O)C1(C#N)CCCCC1,x,11%,6%,x
O=C1c2sc3nc4n(c(=O)c3c2CCC1Br)CCCCC4 (stereo unspecified),u,6%,11%,9.3µM*
Cc1cc2nccc(-c3ccc(OCCCF)cc3)n2n1,16%,26%,u,20%
CCN(c1ccc2c(c1)OCO2)S(=O)(=O)c1cc(Br)cc2c1N(C(C)=O)CC2,u,18%,-16%,9.3µM*
CCCCC(=O)NC(c1ccc(OC)c(OC)c1)c1c(O)ccc2ccccc12 (stereo unspecified),u,-10%,-13%,12µM*
O=C(NCC1OCCc2ccccc21)c1ccc(NC(=O)c2ccc(Cl)cc2)cc1 (stereo unspecified),u,3%,4.5µM*,20%
O=C(COC(=O)CNC(=O)c1ccc(Cl)c([N+](=O)[O-])c1)NC(=O)CN1CCCC1=O,-27%,-8%,14%,28%
O=S(=O)(CC(CN1CCCCC1)N1CCCCC1)c1ccccc1 (stereo unspecified),-80%,-2%,u,u
COc1cccc(C2CC(c3cccs3)=NN2C(=O)CSc2nc3ccccc3s2)c1OC (stereo unspecified),u,-15%,u,7.4µM*
SMILES,Pf growth 48h,AMA1-RON2 inh,HCV inhibitor,Pf growth 96h
O=[N+]([O-])c1ccc(C23CC4CC(CC(O)(C4)C2)C3)cc1,122%,x,x,82%
CCN1C(=O)c2ccccc2S(=O)c2ccc(C(=O)NCCN(CC(C)C)CC(C)C)cc21 (stereo unspecified),12µM*,-2%,-8%,76%
O=C(CSc1nc2ccsc2c(=O)n1CC1CCC(C(=O)O)CC1)NCCc1ccc(Cl)cc1 (stereo unspecified),u,-1%,9%,7.4µM*
COc1ccc(NC(=O)CN2C(=O)NC3(CC(C)CC(C)(C)C3)C2=O)cc1S(=O)(=O)N1CCCCC1 (stereo unspecified),13µM*,-8%,-32%,u
COC(=O)C1=C(C)N(Cc2ccccc2)C(=NCC(C)C)N[C@H]1c1ccccc1,u,-4%,-12%,8.3µM*
Cn1c(=O)c2c(nc(CN3CCN(Cc4ccccc4)CC3)n2Cc2ccccc2)n(C)c1=O,u,x,11%,u
CN(Cc1ccc(Cl)c(Cl)c1)C(=O)C1=CC=CN2CCS(=O)(=O)N=C12,9.3µM*,-9%,u,1.5µM*

# Screening data as filed in PubChem BioAssay.
